High-throughput results as filed in PubChem BioAssay.
HCV inh: HCV inhibition; Huh7.5.1 HCVcc-Cre infection, luciferase reporter, 44 h; Potency, µM (highest dose often 41.8 µM), most hits filed as inhibitors; 3.4% of 340,000 active
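A cell-based infection assay in which seeded cells (1,000 per well) receive test compound after 4 h, are inoculated with HCVcc-Cre at approximately 0.5 moi, and are incubated 44 h before luminescence detection.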
FMDV inh: blocks foot and mouth disease virus. FMDV antiviral cell-based qHTS. Potency, µM (titrated, usually from 57.9 µM), usual class: inhibitors. 1.2% of 410,000 active; calls by dose curve; tested in HEK293T cells; note: read-out not given here; nearly all actives have a fitted effect of over 45% in size
Marburg entry inh: blocks Marburg virus binding to or entry into cells. Marburg virus pseudotyped entry inhibition, cell reporter. Potency, µM (highest dose often 37.8 µM), usual class: inhibitors. 1.8% of 300,000 active. AID 540276; calls by dose curve; tested in HEK293 cells
SARS PLpro yeast: blocks SARS-CoV papain-like protease in a yeast assay; S. cerevisiae expressing SARS-CoV PLpro, growth rescue; Potency, µM (titrated, usually from 32.9 µM), most hits filed as activators; 0.19% of 330,000 active; calls by dose curve; note: nearly all actives have a fitted effect of over 55% in size
HCMV inh: blocks human cytomegalovirus replication; HFF cells, HCMV-luciferase reporter, 72 h; active compounds read low; activity change, negative = inhibition, % at 57.5 µM; 4.5% of 410,000 active; AID 1259415; in the data active = activity change below about -60%; inconclusive = no clear call, values can overlap the other calls; inactive = above about -39%
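Human foreskin fibroblasts infected with luciferase-reporter HCMV at MOI 1 PFU/cell, compounds at two doses. Luciferase measured 72 h post infection; normalized to buffer-only basal and Salinomycin (10uM) controls.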
LASV entry inh: blocks Lassa virus binding to or entry into cells | Lassa virus pseudotype entry inhibition, cell reporter | Potency, µM (titrated, usually from 37.9 µM), usual class: inhibitors | 1.2% of 300,000 active; calls by dose curve; tested in HEK293 cells; note: nearly all actives have a fitted effect of over 50% in size
HCV inh confirm: HCV inhibition, cherry-pick confirmation; shares compounds with HCV inh; HCVcc-Cre infectious virus cell assay, luciferase, inhibition; Potency, µM (doses to about 41.8 µM), most hits filed as inhibitors; 78% of 640 active; AID 720575; note: nearly all actives have a fitted effect of over 80% in size
HCV host tox: counter-screen for HCV inhibitors: host cell cytotoxicity. shares compounds with HCV inh. HCV host cell line cytotoxicity counterscreen. Potency, µM (top dose mostly 41.8 µM), usual class: inhibitors. 22% of 640 active;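 note: 44 h compound exposure; nearly all actives have a fitted effect of over 55% in size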
Numbers stand for hits; 0 = inactive; ? = inconclusive; - = no result shown; ! = not active in a repeat. The list is not random: actives were taken first. Their share in the collection is about 8%. Unless noted, calls come from the whole dose curve; as a rule, active = well fitted curve in the direction sought with a large enough effect; inconclusive = small, poorly fitted or top-dose-only effect, or another doubt; inactive = no such curve, though single readings can be large; an effect the other way counts as inactive or inconclusive.

SMILES	HCV inh	FMDV inh	Marburg entry inh	SARS PLpro yeast	HCMV inh	LASV entry inh	HCV inh confirm	HCV host tox
Cc1nn(Cc2c(F)c(F)c(F)c(F)c2F)c(C)c1NC(=O)c1ccc(COc2ccc(F)cc2)o1	2µM	?	3.66µM	0	?	0	14.1µM	0
Cc1cccc(-n2ncc3c(N4CCN(CCO)CC4)ncnc32)c1	-	0	-	-	0	0	-	-
O=S(=O)(c1cccs1)N1CCN(c2cccc(Cl)c2)CC1	0	0	0	0	0	?	-	-
Cc1c(NC(=O)c2cc3c(s2)-c2ccccc2OC3)cccc1[N+](=O)[O-]	?	28µM	?	0	?	?	6.3µM	0
CCN1C(=O)NC(c2ccccc2)C(C(=O)OC)=C1C (centres undefined)	-	-	0	-	-	-	-	-
COc1ccc(C)cc1NS(=O)(=O)c1cc(C)ccc1C	0	0	0	0	0	0	-	-
COc1cc(C(=O)O/N=C2\C=CC(=O)C(C)=C2)cc(OC)c1OC	?	?	?	0	0	?	-	-
COc1ccc(C(=O)Nc2cc(OC)cc3cccnc23)cc1	?	0	-	0	0	-	14µM	0
CCOc1ccc(C(=O)NCCc2sc(-c3ccc(OC)c(OC)c3)nc2C)cc1	-	0	-	-	0	?	-	-
COc1cccc(NC(=O)c2oc3ccccc3c2NC(=O)C2CC2)c1	?	0	?	0	0	?	?	0
COC(=O)c1sc(NC(=O)/C=C/c2ccccc2Cl)nc1C	5.6µM	0	?	0	0	0	?	0
COc1ccc(CCNc2ncnc3[nH]ncc23)cc1OC	?	18µM	?	0	?	0	8.9µM	0
O=C(Nc1ccc(S(=O)(=O)N2CCCC2)cc1)c1ccc(CN2CCc3ccccc3C2)cc1	7.1µM	?	?	0	-	?	0.63µM	1µM
CCCn1c2ccccc2c2cnn(CC(=O)NCCCN3CCCCC3)c(=O)c21	0	?	-	0	0	0	-	-
S=C(NCCCN1CCOCC1)N1CCN(c2nc(-c3ccc(Cl)cc3)cs2)CC1	3.2µM	13µM	?	0	-91	16µM	7µM	28µM
O=c1c(-c2nnc(SCc3ccc(Cl)cc3)o2)cccn1Cc1ccccc1	3.55µM	0	?	0	?	?	12.5µM	?
COc1ccc(S(=O)(=O)N2CCN(Cc3nc4ccc(C)cc4o3)CC2)cc1OC	-	0	-	-	0	0	-	-
COc1ccc(-n2cc(-c3ccc(C)cc3)[n+]3c2SCC3)cc1	?	11µM	1.3µM	0	-102	?	13µM	13µM
Cc1cccc(-c2cc(C(=O)Nc3ccc4c(c3)OCCO4)c3ccccc3n2)c1	?	0	0	0	0	0	-	-
Cc1cc2cc(CN(CC3CCCO3)C(=S)NCc3ccco3)c(=O)[nH]c2cc1C (centres undefined)	0	0	0	0	0	0	-	-
CCOc1cc(NC(=S)NCC2CCCO2)c(OCC)cc1NC(=O)c1ccccc1 (centres undefined)	8.9µM	0	0	0	0	0	?	0
Cc1ccc(C(C)NC(=O)c2ccco2)cc1 (centres undefined)	6.3µM	0	0	0	0	0	0	0
CC1(C)Cc2c(cnn2-c2ccc(F)cc2)C(NC(=O)c2ccco2)C1 (centres undefined)	0	0	0	0	0	0	-	-
CCOc1ccc(CCNS(=O)(=O)c2cnc[nH]2)cc1OCC	6.3µM	0	0	0	0	0	?	0
COc1ccc(NC(=O)/C(Cl)=C(/Cl)S(=O)Cc2ccccc2)cn1 (centres undefined)	0.79µM	6.3µM	?	0	-100	1.6µM	6.3µM	6.3µM
SMILES	HCV inh	FMDV inh	Marburg entry inh	SARS PLpro yeast	HCMV inh	LASV entry inh	HCV inh confirm	HCV host tox
CCOC(=O)c1c(N)sc2c1CCN(Cc1ccccc1)C2	-	-	-	-	0	-	-	-
CCn1c(SCC(=O)c2ccccc2)nc2c(c1=O)SC(C)C2 (centres undefined)	?	0	0	0	0	?	?	0
Cc1ccc(S(=O)(=O)N2CCC(=O)N(CCOCc3ccc(C(F)(F)F)cc3)CC2)cc1	?	?	16µM	0	?	?	2.2µM	?
O=[N+]([O-])c1cccc(-c2noc3ccccc23)c1	-	-	-	-	0	-	-	-
CCOC(=O)c1cccn1C1C(=O)N(Cc2ccc(C(C)C)cc2)c2c(F)cccc21 (centres undefined)	-	-	-	-	0	-	-	-
NC(N)=NC(N)=NCCc1ccccc1	3.2µM!	0	0	0	-82	0	2.8µM	?
CCOc1cc(CNCCc2ccc(S(N)(=O)=O)cc2)cc(Cl)c1OCc1ccccc1	1.6µM	20µM	?	0	-61	?	4.4µM	13µM
CCCCCCCCCCn1c2c(c(=N)c3c1CCC3)CCC2	3.55µM	17.8µM	?	0	-97.5	?	1.77µM	2.23µM
O=C(Nc1ccn(Cc2ccccc2F)n1)c1ccc(COc2ccc(Br)cc2)cc1	6.3µM	?	7.3µM	0	-103	0	4.4µM	0
CCc1ccc(NC(=O)CSc2nc3n[nH]c(C)c3c(=N)n2-c2cccc(OC)c2)cc1	7.1µM	0	?	0	0	?	14µM	0
COc1ccc(OCC(O)Cn2c(=N)n(CCN3CCOCC3)c3ccccc32)cc1 (centres undefined)	0	0	?	0	0	0	-	-
CN(C)CCC(Oc1ccccc1OCc1ccccc1)c1ccccc1 (centres undefined)	0	0	?	-	0	?	-	-
O=C(O)c1cccc(N2C(=O)C=CC2=O)c1	-	0	-	-	0	-	-	-
O=C(NCc1ccc2c(c1)OCO2)C1CCN(C(=O)Nc2ccc(Cl)cc2)CC1	?	0	0	0	0	0	13µM	0
O=C(NCc1cccnc1)c1cnn(-c2ncc3c(n2)-c2ccccc2CCC3)c1C1CC1	-	0	-	-	-	-	-	-
O=[N+]([O-])c1cc(CN2CCOCC2)c2cccnc2c1O	0	0	0	0	-	0	-	-
Cc1cc(=O)oc2c3c(cc(OCC(=O)Nc4ccc(CCO)cc4)c12)OC(C)(C)CC3	0.71µM	0	-	0	0	-	22µM	0
O=C(Nc1cccc(NC(=O)c2ccc(-c3ccc(Br)cc3)o2)c1)c1ccco1	6.3µM	0	?	0	?	?	7µM	0
